Screening results (PubChem)
Rows were chosen to be rich in hits. Some 14% of all compounds tested hit in one or more screens of this group.
Pf growth 48h – inhibits P. falciparum growth in the first generation, 48 h | 5.9% of 310,000 active | P. falciparum luciferase growth in erythrocytes, 48 h | Potency, µM (highest dose often 28.7 µM), for inactives: at the highest dose activity change, negative = inhibition, actives largely listed as inhibitors; further: potency means the concentration at half of the fitted maximal effect
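Parasite viability was followed by luminescence of a genomically integrated firefly luciferase. Cultures held 0.1% parasitemia at 2% hematocrit (final), incubated under 5% CO2 at 37 C.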
Lassa entry inh – blocks Lassa virus binding to or entry into cells. Lassa virus pseudotype entry inhibition, cell reporter. Potency, µM (highest dose often 37.9 µM), for the others: at the highest dose activity change, negative = inhibition, most hits filed as inhibitors. 1.2% of 300,000 active. AID 540256; calls by dose curve; tested in HEK293 cells; further: potency means the concentration at half of the fitted maximal effect; nearly all actives have a fitted effect of over 50% in size
HCV inh – HCV inhibition; Huh7.5.1 HCVcc-Cre infection, luciferase reporter, 44 h; Potency, µM (titrated, usually from 41.8 µM), for the others: top-dose activity change, negative = inhibition, hits mostly inhibitors; 3.4% of 340,000 active; further: potency means the concentration at half of the fitted maximal effect
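A cell-based infection assay in which seeded cells (1,000 per well) receive test compound after 4 h, are inoculated with HCVcc-Cre at approximately 0.5 moi, and are incubated 44 h before luminescence detection.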
Pf growth 96h – P. falciparum growth inhibition at 96 hours | Potency, µM (highest dose often 28.7 µM), inactives show top-dose activity change, negative = inhibition, usual class: inhibitors | 6.9% of 320,000 active | AID 504834 | P. falciparum luciferase reporter growth, 96 h; further: potency means the concentration at half of the fitted maximal effect
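Plates of compound plus infected erythrocytes (2% hematocrit, 0.05% parasitemia final) incubate 96 hours, 37 C, 5% CO2. Detection reagent added; reduced luminescence from the parasites' luciferase reporter flags inhibition.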
Marburg entry inh – inhibitors of Marburg virus binding or cell entry. Marburg virus pseudotyped entry inhibition, cell reporter. Potency, µM (top dose mostly 37.8 µM), without a hit: at the top dose activity change, negative = inhibition, actives largely listed as inhibitors. 1.8% of 300,000 active; calls by dose curve; tested in HEK293 cells; further: potency means the concentration at half of the fitted maximal effect
HCMV antiviral – inhibitors of human cytomegalovirus; HFF cells, HCMV-luciferase reporter, 72 h; active compounds read low; activity change, negative = inhibition, % at 57.5 µM; 4.5% of 410,000 active; in the data active means activity change below about -60%; inconclusive means no clear call, values can overlap the other calls; inactive means above about -39%
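Two-dose cell screen: HFF monolayers treated with compounds and infected with luciferase-expressing HCMV at 1 PFU/cell, 72 h at 37C, then lysed for luciferase measurement.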
* = called active by the depositor; [ ] = remark or other dose. Unless noted, the call rests on the fitted dose curve; in most records, active means well fitted inhibition curve with a large enough effect; inconclusive means small, poorly fitted or top-dose-only effect, or another doubt; inactive means no such curve, though single readings can be large or run the other way. On the % scale 0 is the no-effect control and ±100 the full control effect.

`CCCCC(=O)NC(c1ccc([N+](=O)[O-])cc1)c1c(O)ccc2ccccc12` (stereo not drawn) gave Pf growth 48h 10µM*, Lassa entry inh inconclusive, HCV inh inconclusive, Pf growth 96h 63%, Marburg entry inh inconclusive and HCMV antiviral -99*.
Cc1ccc(Cc2c(C)nc3c(-c4ccccc4)c(C)[nH]n3c2=O)cc1 was read as Lassa entry inh 8%[46.1 µM], Marburg entry inh inconclusive and HCMV antiviral -73*.
For S=C(Nc1cccc(Br)c1)c1ccccc1 the results were Pf growth 48h -3%, Lassa entry inh inconclusive, HCV inh -11%, Pf growth 96h inconclusive, Marburg entry inh 9% and HCMV antiviral -74*.
Screening O=C(CCCc1nc(-c2ccccc2Cl)no1)NC1CCCC1 returned Pf growth 48h inconclusive, HCV inh 4%, Pf growth 96h inconclusive and HCMV antiviral -74*.
CC1(C)N=C(N)N=C(N)N1c1cccc(CC(=O)Nc2ccccc2)c1 was read as HCMV antiviral -82*.
`O=C(Nc1ccc(Oc2ccc(NC(=O)Nc3ccccc3Cl)cc2)cc1)Nc1ccccc1Cl` gave Pf growth 48h 1.9µM*, Lassa entry inh inconclusive, HCV inh inconclusive, Pf growth 96h 1.5µM*, Marburg entry inh inconclusive and HCMV antiviral -62*.
Screening CC(NC(=O)Nc1cccnc1)(C(F)(F)F)C(F)(F)F returned Pf growth 48h 16%, Lassa entry inh 3%, HCV inh 2%, Marburg entry inh 5% and HCMV antiviral -6.
CCc1ccc(-c2cc3c(=O)n(CC(=O)NCCN4CCCCC4C)nc(C)n3n2)cc1 (stereo not drawn) was read as Pf growth 48h inconclusive, Lassa entry inh 16%[46.1 µM], HCV inh 11µM*, Pf growth 96h -13%, Marburg entry inh inconclusive and HCMV antiviral -7.
`Cc1c(NC(=O)c2ccc(-c3cccc([N+](=O)[O-])c3)o2)cccc1-c1nc2cc(Cl)ccc2o1` gave Lassa entry inh 23%[46.1 µM], Marburg entry inh 30%[46.1 µM] and HCMV antiviral 36.
For COc1ccc2c(Sc3ccccc3)c(C(=O)NCc3cccc(OC)c3OC)[nH]c2c1 the results were Lassa entry inh inconclusive, Marburg entry inh inconclusive and HCMV antiviral 23.
For CCN1C(=O)CC(Sc2ccccc2N)C1=O (stereo not drawn) the results were Pf growth 48h 5%, Lassa entry inh 3%, HCV inh 12%, Pf growth 96h 1.5µM*, Marburg entry inh inconclusive and HCMV antiviral -1.
For CC(C)(C)n1nnnc1CN(Cc1cccnc1)Cc1ccccc1Cl the results were Pf growth 48h 15µM*, Lassa entry inh -15%, HCV inh 8%, Marburg entry inh -5% and HCMV antiviral -37.
`CCOc1ccc(/C=C2\SC(=S)NC2=O)cc1OC` gave Pf growth 48h -11%, Lassa entry inh 3%, HCV inh -2%, Pf growth 96h 13µM*, Marburg entry inh 7% and HCMV antiviral -4.
`O=C(NC(=S)N(CCc1ccccc1)CCc1ccccc1)c1ccco1` gave Pf growth 48h inconclusive, Lassa entry inh 8.9µM*, HCV inh -3%, Pf growth 96h inconclusive, Marburg entry inh inconclusive and HCMV antiviral -19.
Screening CC1CCC2(CC1)NC(=O)N(CC(=O)Nc1ccc(C(N)=O)cc1)C2=O (stereo not drawn) returned HCV inh 2% and HCMV antiviral 58.
C(=N\n1c2ccccc2c2ccccc21)/c1ccccc1 was read as Pf growth 48h 45%, Lassa entry inh -4%, HCV inh inconclusive, Pf growth 96h -6%, Marburg entry inh 12% and HCMV antiviral 19.
Screening Cc1ccc(Nc2nnc(SCc3cc(=O)n4ccsc4n3)s2)c(C)c1 returned Pf growth 48h 6.6µM*, Lassa entry inh 0%, HCV inh -29%, Pf growth 96h 4.7µM*, Marburg entry inh -18% and HCMV antiviral -37.
Screening CCc1c(O)cc(=O)n(-c2ccccc2)c1-c1ccccc1 returned Pf growth 48h -5%, Lassa entry inh -4%, HCV inh 11%, Pf growth 96h 38%, Marburg entry inh -10% and HCMV antiviral -13.
O=C(O)c1cccc(NC(=O)c2cccc(S(=O)(=O)Nc3cccc(F)c3)c2)c1 was read as Lassa entry inh 11%[46.1 µM] and HCMV antiviral 33.
Cc1ccc(Cn2c(=N)c(C(=O)NCCN3CCOCC3)cc3c(=O)n4ccccc4nc32)cc1 was read as Pf growth 48h inconclusive, HCV inh inconclusive, Pf growth 96h inconclusive and HCMV antiviral -15.
Screening CC1Cc2ccccc2N1CC(=O)NC(c1ccccc1)c1ccccc1 (stereo not drawn) returned Pf growth 48h 10µM*, Lassa entry inh -2%, HCV inh inconclusive, Pf growth 96h 6.6µM*, Marburg entry inh -3%[46.1 µM] and HCMV antiviral inconclusive.
`O=C1CCCc2c1cc(C(=O)Nc1ccc(Br)cn1)c(=O)n2-c1ccccc1` gave Pf growth 48h 4.1µM*, Lassa entry inh 7%, HCV inh -19%, Pf growth 96h 39%, Marburg entry inh -24%[46.1 µM] and HCMV antiviral 35.
`CCCCNC(=O)CCn1nc(-c2ccccc2)c2ccccc2c1=O` gave Pf growth 48h -21%, HCV inh inconclusive and Pf growth 96h 7%.
CCn1c2ccccc2c2cc(NC(=O)CSc3nnc(-c4cccc(C)c4)o3)ccc21 was read as Lassa entry inh -27%, HCV inh -3%, Pf growth 96h -15%, Marburg entry inh -26% and HCMV antiviral -11.
Screening Cc1ccc(C(c2ccccc2)c2c(C)[nH]c3ccccc23)s1 (stereo not drawn) returned Lassa entry inh 4%[46.1 µM] and HCMV antiviral -83*.
`COC(=O)c1ccc(NC(=O)CN(C)S(=O)(=O)c2ccc(Br)s2)cc1` gave Lassa entry inh -15%[46.1 µM], Marburg entry inh 1%[46.1 µM] and HCMV antiviral -2.
`Cc1ccc(C(=O)COC(=O)c2cc(-c3cccs3)nc3ccccc23)cc1` gave Lassa entry inh -34%[46.1 µM], Marburg entry inh 17%[46.1 µM] and HCMV antiviral 21.
`COc1ccccc1OCCNS(=O)(=O)c1ccc2oc3ccccc3c2c1` gave Pf growth 48h -18%, Lassa entry inh 3%, HCV inh 0%, Pf growth 96h 10µM*, Marburg entry inh -4%[46.1 µM] and HCMV antiviral -25.
